PubChem BioAssay (NCATS)
Inconclusive results are not listed. Values without a mark were called inactive. Activity calls are given as the source filed them. Calls follow the shape of the dose curve; as a rule, active = well fitted inhibition curve with a large enough effect; inconclusive = small, poorly fitted or top-dose-only effect; inactive = flat fitted curve, though single readings scatter.
% is scaled to controls: 0 for no effect and ±100 for the full control effect; potency is read from the fitted curve at half-maximal effect.

What follows are compounds tested against Glutathione peroxidase 1 (Homo sapiens) (UniProt P07203) (assay: Primary qHTS Assay for Inhibitors of Recombinant Selenoprotein Glutathione Peroxidase 1 (GPX1) (AID 1845191; also: nearly all actives have a fitted effect of over 65% in size)). Settings: recombinant GPX1, GR-coupled NADPH fluorescence, 15 min; series mostly up to 48.8 µM; activity, negative = inhibition: at the top concentration.
Chain of Glutathione peroxidase 1 (Homo sapiens) (P07203 whole entry, looked up): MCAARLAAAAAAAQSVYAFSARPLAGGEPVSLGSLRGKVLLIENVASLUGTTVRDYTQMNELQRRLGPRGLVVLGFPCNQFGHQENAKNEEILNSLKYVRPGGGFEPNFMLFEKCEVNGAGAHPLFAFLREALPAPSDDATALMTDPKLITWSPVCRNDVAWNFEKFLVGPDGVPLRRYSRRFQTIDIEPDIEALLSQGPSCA
Procedure, shortened: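 GPX1 10 nM, GR 100 nM, GSH 1 mM, NADPH 0.5 mM, CHP 0.5 mM (final). 30-min cpd preincubation, RT. Ex340/Em450 read t=0, t=15 min.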
With CCN1CCN(c2cc(-c3ccc(F)cc3)c3c(n2)CCCCCC3)CC1 the “outcome” value was “inactive [at 27.7 µM]”.
CCC(C(=O)NC(=O)NC(C)=O)c1ccccc1 (stereo not drawn) was tested, and the “outcome” value was “inactive”.
For Brc1ccc([C@H]2CN3CCSC3=N2)cc1, the Potency was “inactive”.
For O=C1NC2CCCCN2C12CCN(CCCN1c3ccccc3CCc3ccc(Cl)cc31)CC2 (stereo not drawn), the “activity, negative = inhibition” value was -12.3%.
For CCOC(=O)c1ccc(OCCN2C[C@H](O)[C@@H](O)[C@H](O)[C@H]2CO)cc1, the “activity, negative = inhibition” value was -1.56%.
For COC(=O)/C=C\C(=O)OC, the “activity, negative = inhibition” value was -15.6%.
For CC(C)(C)c1nnc(NS(=O)(=O)c2ccccc2)s1, the “activity, negative = inhibition” value was 3.1%.
COc1c(N2C[C@@H]3CCCN[C@@H]3C2)c(F)cc2c(=O)c(C(=O)O)cn(C3CC3)c12 was tested, and the Potency was 14.3 µM (active).
For O=C(O)[C@@H](O)[C@H](O)[C@H](O)[C@@H](O)C(=O)O, the “activity, negative = inhibition” value was 1.63%.
With CCOC(=O)c1ccc(NC(=O)CN2CCCCC2)cc1 the “activity, negative = inhibition” value was -11.4%.
CC(C(=O)O)c1ccc(/C=C2\CCCCC2=O)cc1 (stereo not drawn) was tested, and the “outcome” value was “inactive”.
With COC(=O)CCCCC(CCSS/C(CCO)=C(\C)N(C=O)Cc1cnc(C)nc1N)SC(C)=O (stereo not drawn) the “activity, negative = inhibition” value was -5.62%.
For Cn1cc(S(C)=O)c(=O)c2ccc(F)cc21 (stereo not drawn), the “activity, negative = inhibition” value was -12.1%.
CC(=O)Oc1ccc(C2(c3ccc(OC(C)=O)cc3)Oc3ccccc3NC2=O)cc1 was tested, and the “outcome” value was “inactive”.
For CC(=O)OCC[N+](C)(C)C, the “activity, negative = inhibition” value was -3.26%.
O=C(O)CNC(=O)CNC(=O)CNC(=O)CSC(=O)c1ccccc1 was tested, and the “outcome” value was “inactive”.
With CCCCCCCCCCCCCCCCCCNC(=O)OC1CCN(C(=O)OC[C@H](COC(=O)N(Cc2cccc[n+]2CC)C(=O)c2ccccc2OC)OC)CC1 the “outcome” value was “inactive”.
O=C(CCCCCCCCC#CI)Oc1ccccc1 was tested, and the “activity, negative = inhibition” value was 2.51%.
